Test [1] in a line: qHTS assay to identify small molecule agonists of the NFkB signaling pathway - cell viability counter screen (AID 1159515; calls by dose curve; further: nearly all actives have a fitted effect of over 55% in size; further: potency means the concentration at half of the fitted maximal effect). A digest of the protocol: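 Viability in NFkB-bla ME-180 cells was measured by CellTiter-Glo luminescence, 30 min room temperature, in wells already treated 5 hr with compounds and read for reporter FRET.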
A short description of test [2]: qHTS assay to identify small molecule antagonists of the retinoid-related orphan receptor gamma (ROR-gamma) signaling pathway - cell viability counter screen (AID 1159520). Further: nearly all actives have a fitted effect of over 50% in size. Further: potency means the concentration at half of the fitted maximal effect. In a few lines:
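Tet-on ROR gamma CHO cells were given compounds for 2 hr, then doxycycline hyclate at 1 uM final, and incubated 16 hr at 37 C. Viability was measured as ATP content by CellTiter-Glo luminescence.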
Background: In qHTS, concentration-response curves come from the screen itself.

The target of test [3] is Nuclear receptor ROR-gamma (Homo sapiens) (UniProt P51449). Nature of the test: qHTS assay to identify small molecule antagonists of the retinoid-related orphan receptor gamma (ROR-gamma) signaling pathway (AID 1159521; further: nearly all actives have a fitted effect of over 50% in size; further: potency means the concentration at half of the fitted maximal effect). In a few lines: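 CHO cells expressing RORγ under a TET-on promoter, luciferase under RORE control. Dox 1 uM final, 16 h; compounds added 2 h prior. Luminescence decrease measured.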

Test [4] is described as follows: qHTS assay to identify small molecule antagonists of the retinoid acid receptor (RAR) signaling pathway - cell viability counter screen (AID 1159551). Further: nearly all actives have a fitted effect of over 35% in size. Further: potency means the concentration at half of the fitted maximal effect. In a few lines:
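Following overnight attachment, C3RL4 reporter cells received DMSO-dissolved compounds and then retinol (1 uM final). Six hours later at 37 C, ATP content was measured by CellTiter-Glo luminescence.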

Test [5] is described as follows: qHTS assay to identify small molecule agonists of the retinoic acid receptor (RAR) signaling pathway (AID 1159553). A digest of the protocol:
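Cell line C3RL4, RARE luciferase reporter. Treatment: compounds in DMSO, 6 hr, 37 C, 5% CO2, after overnight plating. Detection: luminescence, 30 min RT after reagent.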

Test [6] is described as follows: qHTS assay to identify small molecule antagonists of the estrogen related receptor (ERR) signaling pathway - cell viability counter screen (AID 1224818). Further: series mostly up to about 46 µM. In a few lines:
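Here, ERR cells are plated at 2,000 cells per well, allowed 6 h to attach, and treated with compounds in DMSO for 17.5 h at 37 C. CellTiter-Fluor is then added and fluorescence read after 30 min.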

Test [7] in a line: qHTS assay to identify small molecule agonists of the estrogen related receptor (ERR) signaling pathway (AID 1224820). A digest of the protocol: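 Cells: ERR line from NTP, 2,000/well. Pre-incubation 6 h, 37 C/5% CO2. Compound (DMSO) pin transfer, 18 h 37 C. One-Glo, 30 min RT, luminescence.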
Test [8] has as its system estrogen-related receptor alpha (ERRalpha) with PGC-1alpha coactivator, human. As to the kind of experiment: qHTS assay to identify small molecule antagonists of the estrogen related receptor signaling pathway with the pleiotropic PPARgamma coactivator (PGC) (AID 1224821; calls by dose curve; further: nearly all actives have a fitted effect of over 50% in size; further: potency means the concentration at half of the fitted maximal effect). In a few lines:
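Luminescent read-out (One-Glo, 30 min at room temperature) following 18 h treatment of PGC/ERR cells at 37 C with compounds delivered in DMSO. Cells had settled 6 h at 37 C/5% CO2 before dosing.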

Test [9] can be described thus: qHTS assay to identify small molecule antagonists of the estrogen related receptor signaling pathway with the pleiotropic PPARgamma coactivator (PGC) cell viability counter screen (AID 1224822; further: series mostly up to about 46 µM). In a few lines: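 qHTS format, DMSO compound stocks pin-transferred onto PGC/ERR cells 6 h after plating; 17.5 h exposure at 37 C, then CellTiter-Fluor fluorescence.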

A short description of test [10]: qHTS assay to identify small molecule agonists of the estrogen related receptor signaling pathway with the pleiotropic PPARgamma coactivator (PGC) (AID 1224823). In a few lines:
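Steps: plate PGC/ERR cells at 2,000 cells/well; incubate 6 h, 37 C/5% CO2; pin-transfer compounds (DMSO); incubate 18 h, 37 C; add One-Glo; 30 min RT; read luminescence.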

Test [11] is described as follows: qHTS assay to identify small molecule agonists of the vitamin D receptor (VDR) signaling pathway - cell viability counter screen (AID 743224). Further: nearly all actives have a fitted effect of over 50% in size. Further: potency means the concentration at half of the fitted maximal effect. In a few lines: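 VDR-bla cell line, quantitative HTS format; 16 h compound incubation (37C, 5% CO2); ATP-based CellTiter-Glo luminescence measured in the reporter assay wells.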
A short description of test [12]: qHTS assay to identify small molecule antagonists of the vitamin D receptor (VDR) signaling pathway - cell viability counter screen (AID 743225). Further: nearly all actives have a fitted effect of over 50% in size. Further: potency means the concentration at half of the fitted maximal effect. A digest of the protocol: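 Luminescent cell viability (CellTiter-Glo) in VDR-bla HEK 293T cells after 16 h compound exposure at 37C in the presence of 3 nM final 1-alpha,25-dihydroxy vitamin D3.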
Test [13] is described as follows: qHTS assay to identify small molecule agonists of the AP-1 signaling pathway - cell viability counter screen (AID 1159525; calls by dose curve; further: nearly all actives have a fitted effect of over 55% in size; further: potency means the concentration at half of the fitted maximal effect). In a few lines: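 AP-1-bla ME-180 cells in Opti-MEM with 0.5% dialyzed FBS, compound exposure 5 h at 37 C in 15-point titration. Viability read in the same wells as ATP content by CellTiter-Glo luminescence, normalised to tetra-n-octylammonium bromide and DMSO controls.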

A short description of test [14]: qHTS assay to identify small molecule agonists of the RXR signaling pathway - cell viability counter screen (AID 1159529). In a few lines: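 Same-well viability check after the LiveBLAzer FRET read: CellTiter-Glo added, luminescence measured after 30 min at room temperature. Reporter HEK 293T cells had been treated with compounds for 16 hr following a 5 hr preincubation.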

The nature of test [15]: qHTS assay to identify small molecule antagonists of the retinoic acid receptor (RAR) signaling pathway (AID 1159552). A digest of the protocol: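 Readout: luciferase luminescence, 30 min post-reagent at RT. Setup: C3RL4 RARE reporter cells, compounds plus retinol 1 uM final, 6 hr incubation at 37 C and 5% CO2.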
Test [16] in a line: qHTS assay to identify small molecule antagonists of the estrogen related receptor (ERR) signaling pathway (AID 1224819). In a few lines: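 LOPAC library screened for antagonism as reduced One-Glo luminescence in ERR reporter cells (2,000/well). Compounds were added after 6 h pre-incubation and left 18 h at 37C; reading followed a 30 min room-temperature reagent step.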

Where “and” joins values, the source holds several entries; their conditions need not be identical. Equal entries are not always repeated. Inconclusive results are not listed. Calls of active or inactive are those of the source. Unless noted, the call rests on the fitted dose curve; in most records, active means well fitted curve in the direction sought with a large enough effect in the repeat runs; inconclusive means weak or mixed curves; inactive means no such curve, though single readings can be large; an effect the other way counts as inactive or inconclusive.

In the case of `OCc1c[nH]c2ccccc12`, the Potency result in test [1], in test [2], in test [3], in [4], in test [5] and in test [6] was “inactive” throughout. Moreover, the Potency result in test [8] and in test [9] was “inactive” in each case. Moreover, the compound was called inactive in test [7] and in test [10].
Consider `CCCCC(CC)CN=C(N)NC(N)=NCCCCCCN=C(N)NC(N)=NCC(CC)CCCC` (stereo not given), for which the Potency is 23.7 µM (active) in test [11]; 7.56 µM (active) in [12]; 19 µM (active) in [1]; 26.6 µM (active) in test [2]; 26.6 µM (active) in [3]; 10.7 µM (active) in [13]. Besides, the Potency in test [14] is 8.49 µM (active); in test [4], 29.8 µM (active); in test [15] it was 11.9 µM (active).
As to `CCOC(=O)O[C@H](C)OC(=O)c1ccc2c(c1)cc(C(=O)NC1CCN(C(C)C)CC1)n2Cc1cc(-c2ccc(Cl)s2)on1`, the Potency in [11] was 14.5 µM (active); in test [1] it was 45.8 µM (active); in test [2], 11.4 µM (active); in [3] it was 4.54 µM (active); in [13] it was 16.2 µM (active); in [14] it was 6.46 µM (active). In addition, the values for the Potency in test [4] and in test [15] were 28.6 µM (active) and 12.8 µM (active), respectively.
Turning to `CC(=O)N1CCN(c2ccc(OC[C@H]3CO[C@](Cn4ccnc4)(c4ccc(Cl)cc4Cl)O3)cc2)CC1`, the Potency in [11] is 21.9 µM (active); in [12], 38.9 µM (active); in test [1], 61.6 µM (active); in test [3], 9.69 µM (active); in test [13], 49 µM (active); in test [14], 17.4 µM (active). For the same compound, the Potency in [16] is 9.08 µM (active); in test [8] it was 29.8 µM (active). The compound was classed as inactive in [7] and in test [10].
Turning to `N#CSc1ccc(N)c([N+](=O)[O-])c1`, the Potency in test [11] is 55.3 µM (active); in test [3], 48.9 µM (active); in test [15] it was 17.3 µM (active). Further, the Potency entry in test [1] and in [13] was “inactive” throughout.
For the compound `C=CC(=O)OCC(CO)(COC(=O)C=C)COC(=O)C=C`, the Potency in test [11] is 12.3 µM (active) and 13.8 µM (active); in [12], 13.9 µM (active) and 15.5 µM (active); in test [3], 2.44 µM (active) and 6.86 µM (active); in test [13], 49.1 µM (active) and 49 µM (active); in test [14], 13.9 µM (active) and 12.3 µM (active); in test [4], 61.3 µM (active). Moreover, the Potency entry in test [1] is “inactive”.
With `CC[C@@]1(O)C(=O)OCc2c1cc1n(c2=O)Cc2cc3c(CN(C)C)c(O)ccc3nc2-1`, the Potency result in test [1], in [13], in test [4] and in test [5] was “inactive” throughout. The Potency in [2] was 2.11 µM (active); in [15], 3.76 µM (active); in [16], 0.75 µM (active). Moreover, the compound was called inactive in test [7] and in test [10].
On to `CNc1ccc(O)cc1`, for which the Potency was 38.8 µM (active) in test [11]; 48.9 µM (active) in test [1]; 7.68 µM (active) in test [2]; 24.5 µM (active) in test [13]; 34.6 µM (active) in test [14]; 27.3 µM (active) in [4]. Moreover, the Potency in [15] is 27.3 µM (active).
With `Nc1cc(C(F)(F)F)ccc1S`, the Potency result in test [11], in [12], in test [1], in test [13] and in [4] was “inactive” throughout. In addition, the Potency in test [3] was 26.6 µM (active); in [14], 8.49 µM (active); in test [15] it was 6.68 µM (active).
Consider `Cc1[nH]cnc1C[C@H]1CCc2c(C)c3ccccc3n2C1=O`, for which the Potency result in [11], in test [12], in test [1], in test [13] and in [5] was “inactive” in each case. In addition, the figures for the Potency in test [3] and in test [14] were 23.7 µM (active) and 19 µM (active), respectively.

(Values after PubChem BioAssay (Tox21).)
